Among the data in publication PMC11006913 are binding signal values, retold here.

Common to all, as to assay: PBM; 200 nM protein, PBS
Common to all, as to conditions: dsDNA, one strand shown

For test [1], the target named is T1, NKX2-6 (Homo sapiens, UniProt A6NCS4 118-204).
T1 sequence: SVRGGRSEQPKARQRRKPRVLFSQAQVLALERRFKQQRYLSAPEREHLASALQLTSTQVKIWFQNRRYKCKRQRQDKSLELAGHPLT

Test [2] addresses T2, NKX2-6 (Homo sapiens, UniProt A6NCS4 118-204, F151L).
T2 sequence: T1 sequence with F34L

For test [3], the target named is VAX1 (Homo sapiens, UniProt Q5SQQ9 86-172).
Sequence of VAX1 (Homo sapiens, UniProt Q5SQQ9 86-172) (Q5SQQ9 86-172): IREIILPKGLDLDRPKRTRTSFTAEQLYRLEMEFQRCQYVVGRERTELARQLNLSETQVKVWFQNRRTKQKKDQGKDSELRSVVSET
Test [4] addresses VAX1 (Homo sapiens, UniProt Q5SQQ9 86-172, T142I).
In test [5] the target is VAX1 (Homo sapiens, UniProt Q5SQQ9 86-172, K157R).
Sequence of VAX1 (Homo sapiens, UniProt Q5SQQ9 86-172, K157R) (Q5SQQ9 86-172 K157R): as the sequence (Q5SQQ9 86-172) above, with K72R counted along it
Test [6] deals with PITX2 (Homo sapiens, UniProt Q99697 72-157).
Test [7] deals with ALX3 (Homo sapiens, UniProt O95076 139-225).
Sequence of ALX3 (Homo sapiens, UniProt O95076 139-225) (O95076 139-225): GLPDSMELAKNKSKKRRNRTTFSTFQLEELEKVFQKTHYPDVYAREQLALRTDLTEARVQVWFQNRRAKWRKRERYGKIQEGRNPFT
Test [8] addresses ALX3 (Homo sapiens, UniProt O95076 139-225, L168Q).

Substitutions are numbered along the chain they refer to.

Sequence of ALX3 (Homo sapiens, UniProt O95076 139-225, L168Q) (O95076 139-225 L168Q): as the sequence (O95076 139-225) above, with L30Q counted along it
Sequence of VAX1 (Homo sapiens, UniProt Q5SQQ9 86-172, T142I) (Q5SQQ9 86-172 T142I): as the sequence (Q5SQQ9 86-172) above, with T57I counted along it

As to ACGGCCAG, the binding signal in test [1] is 9.26 upbm affinity estimate (log intensity, higher = more binding, comparable within an allelic series); in test [2], 9.26 upbm affinity estimate (log intensity, higher = more binding, comparable within an allelic series).

Regarding CGCTCGGC, the binding signal is 9.08 upbm affinity estimate (log intensity, higher = more binding, comparable within an allelic series) in test [1]; 6.93 upbm affinity estimate (log intensity, higher = more binding, comparable within an allelic series) in test [3]; 9.38 upbm affinity estimate (log intensity, higher = more binding, comparable within an allelic series) in test [2]; 6.99 upbm affinity estimate (log intensity, higher = more binding, comparable within an allelic series) in test [4]; 6.71 upbm affinity estimate (log intensity, higher = more binding, comparable within an allelic series) in test [5].

For the sequence CGTCCTGC, the binding signal in test [1] was 9 upbm affinity estimate (log intensity, higher = more binding, comparable within an allelic series); in test [6] it was 7.8 upbm affinity estimate (log intensity, higher = more binding, comparable within an allelic series); in test [2], 9.34 upbm affinity estimate (log intensity, higher = more binding, comparable within an allelic series).

Regarding CGCGGACG, the binding signal in test [1] was 9.09 upbm affinity estimate (log intensity, higher = more binding, comparable within an allelic series); in test [2] it was 9.22 upbm affinity estimate (log intensity, higher = more binding, comparable within an allelic series).

As for GGGCGGCA, the binding signal in test [1] is 9.62 upbm affinity estimate (log intensity, higher = more binding, comparable within an allelic series); in test [2] it was 9.36 upbm affinity estimate (log intensity, higher = more binding, comparable within an allelic series).

As for AACACGCC, the binding signal was 9.5 upbm affinity estimate (log intensity, higher = more binding, comparable within an allelic series) in test [1] and 9.31 upbm affinity estimate (log intensity, higher = more binding, comparable within an allelic series) in test [2].

As to ATCCCAGG, the binding signal is 9.47 upbm affinity estimate (log intensity, higher = more binding, comparable within an allelic series) in test [1] and 9.43 upbm affinity estimate (log intensity, higher = more binding, comparable within an allelic series) in test [2].

With CAGCCGTC, the binding signal in test [1] is 9.5 upbm affinity estimate (log intensity, higher = more binding, comparable within an allelic series); in test [2] it was 9.26 upbm affinity estimate (log intensity, higher = more binding, comparable within an allelic series).

As to CACCGTAG, the binding signal in test [1] is 9.56 upbm affinity estimate (log intensity, higher = more binding, comparable within an allelic series); in test [2], 9.37 upbm affinity estimate (log intensity, higher = more binding, comparable within an allelic series).

Consider ACGGCACG, for which the binding signal in test [1] is 9.26 upbm affinity estimate (log intensity, higher = more binding, comparable within an allelic series); in test [2] it was 9.49 upbm affinity estimate (log intensity, higher = more binding, comparable within an allelic series).

CTGTGGCC: the binding signal in test [1] is 9.24 upbm affinity estimate (log intensity, higher = more binding, comparable within an allelic series); in test [6], 7.86 upbm affinity estimate (log intensity, higher = more binding, comparable within an allelic series); in test [2] it was 9.38 upbm affinity estimate (log intensity, higher = more binding, comparable within an allelic series).

ATACTTAG: the binding signal was 13.1 upbm affinity estimate (log intensity, higher = more binding, comparable within an allelic series) in test [1] and 10.4 upbm affinity estimate (log intensity, higher = more binding, comparable within an allelic series) in test [2].

On to ACGGGACT, for which the binding signal in test [1] was 9.76 upbm affinity estimate (log intensity, higher = more binding, comparable within an allelic series); in test [2], 9.42 upbm affinity estimate (log intensity, higher = more binding, comparable within an allelic series).

As for TCAACTCA, the binding signal in test [1] is 11.4 upbm affinity estimate (log intensity, higher = more binding, comparable within an allelic series); in test [2] it was 9.78 upbm affinity estimate (log intensity, higher = more binding, comparable within an allelic series).

On to GTTGATGA, for which the binding signal is 10.9 upbm affinity estimate (log intensity, higher = more binding, comparable within an allelic series) in test [1] and 9.75 upbm affinity estimate (log intensity, higher = more binding, comparable within an allelic series) in test [2].

Regarding CCGCGCGG, the binding signal is 9.66 upbm affinity estimate (log intensity, higher = more binding, comparable within an allelic series) in test [1] and 9.56 upbm affinity estimate (log intensity, higher = more binding, comparable within an allelic series) in test [2].

As for AGCGGAGC, the binding signal in test [1] was 9.34 upbm affinity estimate (log intensity, higher = more binding, comparable within an allelic series); in test [2] it was 9.31 upbm affinity estimate (log intensity, higher = more binding, comparable within an allelic series).

On to AACCGGAG, for which the binding signal in test [1] is 9.55 upbm affinity estimate (log intensity, higher = more binding, comparable within an allelic series); in test [2], 9.32 upbm affinity estimate (log intensity, higher = more binding, comparable within an allelic series).

In the case of CGGCGTGA, the binding signal was 9.3 upbm affinity estimate (log intensity, higher = more binding, comparable within an allelic series) in test [1] and 9.33 upbm affinity estimate (log intensity, higher = more binding, comparable within an allelic series) in test [2].

Consider CAGGCACA, for which the binding signal in test [1] is 9.47 upbm affinity estimate (log intensity, higher = more binding, comparable within an allelic series); in test [2] it was 9.38 upbm affinity estimate (log intensity, higher = more binding, comparable within an allelic series).

In the case of ACTTACAT, the binding signal in test [1] is 11.6 upbm affinity estimate (log intensity, higher = more binding, comparable within an allelic series); in test [7], 8.97 upbm affinity estimate (log intensity, higher = more binding, comparable within an allelic series); in test [8] it was 8.46 upbm affinity estimate (log intensity, higher = more binding, comparable within an allelic series); in test [2], 9.95 upbm affinity estimate (log intensity, higher = more binding, comparable within an allelic series).

With TGGTACCA, the binding signal in test [1] was 9.64 upbm affinity estimate (log intensity, higher = more binding, comparable within an allelic series); in test [2] it was 9.28 upbm affinity estimate (log intensity, higher = more binding, comparable within an allelic series).

For GTTAAGTA, the binding signal was 13.5 upbm affinity estimate (log intensity, higher = more binding, comparable within an allelic series) in test [1] and 10.8 upbm affinity estimate (log intensity, higher = more binding, comparable within an allelic series) in test [2].

In the case of CGTCGGAC, the binding signal in test [1] was 9.07 upbm affinity estimate (log intensity, higher = more binding, comparable within an allelic series); in test [2], 9.37 upbm affinity estimate (log intensity, higher = more binding, comparable within an allelic series).

In the case of CGTCTGGC, the binding signal in test [1] is 9.46 upbm affinity estimate (log intensity, higher = more binding, comparable within an allelic series); in test [2], 9.41 upbm affinity estimate (log intensity, higher = more binding, comparable within an allelic series).

As for ACGCATCC, the binding signal is 9.51 upbm affinity estimate (log intensity, higher = more binding, comparable within an allelic series) in test [1] and 9.35 upbm affinity estimate (log intensity, higher = more binding, comparable within an allelic series) in test [2].

Consider CATGTGGG, for which the binding signal is 9.41 upbm affinity estimate (log intensity, higher = more binding, comparable within an allelic series) in test [1] and 9.56 upbm affinity estimate (log intensity, higher = more binding, comparable within an allelic series) in test [2].
